A selection: hits, their analogues and other compounds. The true share with any hit is near 21%.
Giardia FBPA inh – inhibitors of Giardia lamblia fructose-1,6-bisphosphate aldolase; A8B2U2; purified Giardia FBPA; Potency, µM (series often up to 59.6 µM), hits mostly inhibitors; 290,000 tested, 0.71% active; also: nearly all actives have a fitted effect of over 55% in size
Target sequence (A8B2U2 whole entry, looked up): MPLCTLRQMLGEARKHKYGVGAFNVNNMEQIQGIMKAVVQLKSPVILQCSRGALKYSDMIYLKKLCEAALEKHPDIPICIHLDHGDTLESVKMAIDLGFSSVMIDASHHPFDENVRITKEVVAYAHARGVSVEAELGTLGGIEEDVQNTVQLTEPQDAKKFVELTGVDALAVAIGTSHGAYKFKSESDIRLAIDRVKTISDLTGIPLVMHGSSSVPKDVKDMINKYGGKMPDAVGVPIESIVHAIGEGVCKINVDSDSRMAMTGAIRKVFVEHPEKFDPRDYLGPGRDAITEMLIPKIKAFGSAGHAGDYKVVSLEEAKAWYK
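40 nM FBPA preincubated 10 min at RT with compound (up to 57.5 uM final), then substrate plus GAPDH/TPI/NAD/arsenate coupling and diaphorase/resazurin added. Fluorescence read after 20 min at RT, 525/598 nm.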
NS1 inh – influenza NS1 inhibition | Potency, µM (titrated, usually from 46.1 µM) | 270,000 tested, 0.4% active; calls by dose curve; also: actives are rising curves; nearly all actives have a fitted effect of over 50% in size
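A cell-based growth assay was used: compounds that relieve NS1-induced slow growth of budding yeast raise OD600. Assay medium was yeast nitrogen base with ammonium sulphate and -URA supplement, pH 6.0, with 2% galactose.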
Shiga toxin inh – inhibitors of Shiga toxin in Vero cells; Vero cells, Shiga toxin protein synthesis inhibition reporter; inhibition, % at 38.7 µM; 290,000 tested, 9.2% active; in the data active = inhibition mostly above about 28%, no sharp cut-off; inactive = mostly below about 43%
Pf growth 48h – P. falciparum growth inhibition at 48 hours (one generation); 310,000 tested, 5.9% active; Potency, µM (highest dose often 28.7 µM), usual class: inhibitors; P. falciparum luciferase growth in erythrocytes, 48 h
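Luminescence readout; reporter = integrated firefly luciferase in P. falciparum. RBC culture at 2% hematocrit, 0.1% parasitemia final, 37 C/5% CO2; decreased signal taken as growth inhibition.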
Pf growth 96h – inhibits malaria parasite growth, 96 h; P. falciparum luciferase reporter growth, 96 h; 320,000 tested, 6.9% active; Potency, µM (highest dose often 28.7 µM), usual class: inhibitors
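Readout is luminescence from an integrated firefly luciferase in P. falciparum. Red cells, 2% hematocrit and 0.05% parasitemia final, were cultured with compound through two parasite generations (96 hours) at 37 C, 5% CO2.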
Cycloheximide cs – counter-screen for Shiga toxin inhibitors: cycloheximide protein synthesis inhibition. cell reporter, cycloheximide protein synthesis inhibition counterscreen. max response, %. 300,000 tested, 12% active; in the data active = max response mostly above about 13%, no sharp cut-off; inactive = mostly below about 14%; also: read at 38.3 µM for the half of the compounds with a filed dose
Numbers stand for hits; ! = not confirmed by another sample; [ ] = another dose, or the depositor's remark. Unless noted, calls follow the shape of the dose curve; as a rule, active = well fitted curve in the direction sought with a large enough effect; inconclusive = small, poorly fitted or top-dose-only effect, or another doubt; inactive = no such curve, though single readings can be large; an effect the other way counts as inactive or inconclusive.

`S=C(Nc1ccc(Oc2ccccc2)cc1)NC1CCCCC1` gave Giardia FBPA inh inactive, NS1 inh inactive, Shiga toxin inh inactive, Pf growth 48h inactive, Pf growth 96h inactive and Cycloheximide cs inactive.
For O=C(/C=C/c1ccccc1)c1c(O)n(CCc2ccccc2)c(=O)[nH]c1=O the results were Giardia FBPA inh inactive, NS1 inh inactive, Shiga toxin inh inactive, Pf growth 48h inactive, Pf growth 96h inactive and Cycloheximide cs inactive.
`CCOc1ccc(S(=O)(=O)N2CCCCC2)c2ccccc12` gave Giardia FBPA inh inactive, NS1 inh inactive, Shiga toxin inh inactive, Pf growth 48h inactive, Pf growth 96h inconclusive and Cycloheximide cs inactive.
Cc1cc(N)c2ccccc2[n+]1CCCCCCCCCC[n+]1c(C)cc(N)c2ccccc21 was read as Giardia FBPA inh inactive, NS1 inh inactive, Pf growth 48h 0.181µM and Pf growth 96h inactive.
`CCOc1ncccc1C(=O)OCc1ccc(Cl)cc1` gave Giardia FBPA inh inactive, NS1 inh inactive, Shiga toxin inh inactive, Pf growth 48h inactive, Pf growth 96h inactive and Cycloheximide cs inactive.
`C(=C\c1ccc2ccccc2n1)/c1ccccc1` gave Giardia FBPA inh inconclusive, NS1 inh inactive, Shiga toxin inh inactive, Pf growth 48h inactive, Pf growth 96h inactive and Cycloheximide cs inactive.
`CCOC(=O)C(C(=O)N(C)Cc1ccccc1)C1CCCCC1` (configuration not stated) gave Giardia FBPA inh inactive, NS1 inh inactive, Shiga toxin inh inactive, Pf growth 48h inactive, Pf growth 96h inconclusive and Cycloheximide cs inactive.
For CCn1c(C)nnc1SCC(=O)Nc1ccc2c(c1)OCCO2 the results were NS1 inh inactive, Shiga toxin inh inactive, Pf growth 48h inactive, Pf growth 96h inactive and Cycloheximide cs 13.
COC(=O)CNC(=O)C1(CC(C)C)C=CCN1C(C)=O (configuration not stated) was read as Giardia FBPA inh inactive.
Screening CCCCC(CC)C(=O)Nc1cc(C(=O)NCCC)ccc1N1CCC2(CC1)CC(c1ccccc1)=NO2 (configuration not stated) returned Giardia FBPA inh inactive, NS1 inh inconclusive, Shiga toxin inh inactive, Pf growth 48h inactive, Pf growth 96h 1.5µM and Cycloheximide cs inactive.
Screening COc1cccc(CC(NC(C)=O)C(=O)NC2CCN(S(=O)(=O)c3cccc4ccccc34)CC2)c1 (configuration not stated) returned Giardia FBPA inh inactive, NS1 inh inactive, Shiga toxin inh inactive, Pf growth 96h 12µM and Cycloheximide cs inactive.
C/C(=N\O)c1ccc2c3c([nH]c2c1)CCCC3 was read as Giardia FBPA inh inactive, NS1 inh inactive, Shiga toxin inh 19.9, Pf growth 48h inactive, Pf growth 96h inactive and Cycloheximide cs 65.2.
`CCn1c(SCC(=O)Nc2ccc3c(c2)OCCO3)nnc1-c1cccs1` gave Giardia FBPA inh inactive, NS1 inh inactive, Shiga toxin inh inactive, Pf growth 96h inconclusive and Cycloheximide cs inactive.
For N#CC1(NC(=O)COC(=O)c2ccccc2[N+](=O)[O-])CCCCC1 the results were Pf growth 48h inactive and Pf growth 96h inactive.
O=C(NC1=NN(c2ccccc2)CC1)Nc1ccccc1F was read as Giardia FBPA inh inactive, NS1 inh inactive, Shiga toxin inh 37, Pf growth 48h inactive, Pf growth 96h inactive and Cycloheximide cs 35.
`COc1ccc(C(=O)C(CCC(CNC(C)(C)C)C(=O)c2ccc(OC)cc2)CNC(C)(C)C)cc1` (configuration not stated) gave Giardia FBPA inh inactive, NS1 inh inactive, Shiga toxin inh inactive, Pf growth 48h 7.4µM, Pf growth 96h inconclusive and Cycloheximide cs inactive.
Screening COc1ccccc1OCc1nc(C#N)c(NCc2ccco2)o1 returned Giardia FBPA inh inactive, NS1 inh inactive, Shiga toxin inh inactive, Pf growth 48h inactive, Pf growth 96h 12µM and Cycloheximide cs inactive.
For O=C(N/N=C/c1ccc[nH]1)c1ccc(O)cc1 the results were Giardia FBPA inh inactive, NS1 inh inactive, Shiga toxin inh 101, Pf growth 48h inactive, Pf growth 96h 10µM and Cycloheximide cs 28.
Screening Cc1ccc(NC(=O)COc2ccccc2[N+](=O)[O-])nc1 returned Giardia FBPA inh inactive, Shiga toxin inh 56, Pf growth 48h inactive, Pf growth 96h inactive and Cycloheximide cs inactive.
`Cc1cccc(C(=O)N2CCN=C2SCc2ccc([N+](=O)[O-])cc2)c1` gave Giardia FBPA inh inactive, Shiga toxin inh inactive, Pf growth 48h inactive, Pf growth 96h inactive and Cycloheximide cs inactive.
Screening O=C(NC1CC2CCC(C1)N2Cc1nnnn1Cc1ccco1)NC12CC3CC(CC(C3)C1)C2 (configuration not stated) returned Giardia FBPA inh inactive, NS1 inh inactive, Shiga toxin inh inactive, Pf growth 48h 12µM and Cycloheximide cs inactive.
For CC1=C/C(=N/O)C([C@H]2C=C(C)CC(C)(C)[C@@H]2O)C(C)(C)C1 (some centres not stated) the results were NS1 inh inactive.
For Cc1cc2nc(N3C(=O)CNC3=S)sc2cc1C the results were Giardia FBPA inh inactive, NS1 inh inactive, Shiga toxin inh inactive, Pf growth 48h inactive, Pf growth 96h inactive and Cycloheximide cs 23.
Screening O=C(OCc1csc(-c2ccccc2)n1)C1=NN(c2ccccc2)C(=O)CC1 returned Pf growth 48h inactive and Pf growth 96h inactive.
Screening O=C(Nc1nnc(C2CCCO2)s1)c1ccc(Br)cc1 (configuration not stated) returned Giardia FBPA inh inactive, NS1 inh inactive, Shiga toxin inh inactive, Pf growth 96h inactive and Cycloheximide cs 20.
`CCOc1ccccc1NC1=C(Cl)C(=O)N(c2ccc(OC)cc2)C1=O` gave Giardia FBPA inh inactive, NS1 inh inactive, Shiga toxin inh inactive, Pf growth 48h inactive, Pf growth 96h inactive and Cycloheximide cs inactive.
For S=C(NCc1ccco1)N1CCN(Cc2ccc(Cl)cc2Cl)CC1 the results were Giardia FBPA inh inactive, NS1 inh inactive, Shiga toxin inh inactive, Pf growth 48h inconclusive, Pf growth 96h 10.4µM and Cycloheximide cs inactive.
For C=CCN(c1ccccc1OC)S(=O)(=O)c1ccc(Cl)c(C(=O)Nc2ccc(N3CCOCC3)cc2)c1 the results were Giardia FBPA inh inactive, Shiga toxin inh inactive, Pf growth 48h 5.9µM, Pf growth 96h 4.1µM and Cycloheximide cs inactive.
Screening O=[N+]([O-])c1cccc(NC(=S)Nc2nc(-c3ccccc3Cl)cs2)c1 returned Giardia FBPA inh inactive, NS1 inh inactive, Shiga toxin inh 75, Pf growth 48h inconclusive, Pf growth 96h inactive and Cycloheximide cs 33.
`Nc1ccc(C(=O)NCC(=O)O)cc1` gave Giardia FBPA inh inactive, Pf growth 48h 11.7µM! and Pf growth 96h 9.28µM!.
For COc1ccc(OCC(=O)NCCc2c[nH]c3ccccc23)cc1 the results were Giardia FBPA inh inactive, NS1 inh inactive, Shiga toxin inh inactive, Pf growth 48h inactive, Pf growth 96h inactive and Cycloheximide cs inactive.

Screening data deposited in PubChem by National Center for Advancing Translational Sciences (NCATS).
